Measured values as given in ChEMBL document CHEMBL1201862, “PubChem BioAssay data set” (2004).
Potency and affinity values are given separately.

Experiment: A High Throughput Confirmatory Assay used to Identify Novel Compounds that Inhibit Mycobacterium Tuberculosis in the absence of Glycerol using Purified and Synthesized Compounds (4).
Format: functional

## Cc1cc(Br)ccc1NC(=O)c1cnc(N2CCN(c3ccccn3)CC2)c2ccccc12
  IC90: > 51.1 µM (active)
